From PubChem BioAssay (Tox21)
Where “and” joins values, the source holds several entries; their conditions need not be identical. Equal entries are not always repeated. Inconclusive results are not listed. A call without a number means that no potency is given here. The source holds several records for some structures; these can differ, active in one and inactive in another. Calls of active or inactive are those of the source. Unless noted, calls come from the whole dose curve; as a rule, active = well fitted curve in the direction sought with a large enough effect in the repeat runs; inconclusive = weak or mixed curves; inactive = no such curve, though single readings can be large; an effect the other way counts as inactive or inconclusive.

How the values were obtained:
[1] = biological target: Estrogen receptor beta (Homo sapiens) (UniProt Q92731); test: qHTS assay to identify small molecule antagonists of the estrogen receptor beta (ER-beta) signaling pathway (AID 1259378; active = well fitted inhibition curve with a large enough effect in the signal ratio in the repeat runs, not every such curve was filed as active; the % refers to the signal ratio)
How it was run: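 ER-beta-UAS-bla HEK293T (GripTite) cells in 2% charcoal-stripped FBS medium were preincubated 6 hr at 37C, dosed with compound, then stimulated with 1 nM E2 (final) for 16 hr; beta-lactamase reporter read by B/G FRET fluorescence after 2 hr substrate loading.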

[2] = qHTS assay to identify small molecule agonists of the androgen receptor (AR) signaling pathway in the presence of an antagonist - cell viability counter screen (AID 1259379);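 note: MDA-kb2 human breast cancer cells carrying an MMTV luciferase reporter; series mostly up to about 92 µM; nearly all actives have a fitted effect of over 25% in size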
How it was run: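 Fluorescence from CellTiter-Fluor, added after 15 hr and read 1 hr later, gave cell viability. Cells were MDA-kb2 exposed to compounds (15 concentrations) in the presence of 3.0uM nilutamide at 37C, 0% CO2.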

[3] = qHTS assay to identify small molecule agonists of the estrogen receptor beta (ER-beta) signaling pathway - cell viability counter screen (AID 1259380); note: nearly all actives have a fitted effect of over 30% in size; note: potency is the fitted concentration of half-maximal effect
How it was run: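 Same-well viability counter screen. Cells: ER-beta-UAS-bla HEK293T, plated 6 hr before compound, in 2% charcoal-stripped FBS. Compound exposure 16 hr, 37C; viability by CellTiter-Glo luminescence after 30 min at room temperature.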

[4] = biological target: Androgen receptor (Homo sapiens) (UniProt P10275); test: qHTS assay to identify small molecule agonists of the androgen receptor (AR) signaling pathway in the presence of an antagonist (AID 1259381; calls by dose curve; note: nearly all actives have a fitted effect of over 15% in size)
How it was run: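 Cells are MDA-kb2 (human breast carcinoma, MMTV-luc, AR/GR responsive). Nilutamide is present at 3.0uM final throughout; compounds are added at 15 concentrations and incubated 16hr at 37C before ONE-Glo luminescence detection.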

[5] = qHTS assay to identify small molecule antagonists of the estrogen receptor beta (ER-beta) signaling pathway - cell viability counter screen (AID 1259382); note: series mostly up to about 92 µM; nearly all actives have a fitted effect of over 55% in size
How it was run: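 Following a 6 hr plating period, HEK293T cells carrying a UAS-driven beta-lactamase reporter under ER-beta control received compounds and 1nM E2 (final). After 16 hr at 37C and 2 hr substrate loading, CellTiter-Glo luminescence indicated viability.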

[6] = qHTS assay to identify small molecule agonists or antagonists of the thyroid stimulating hormone receptor (TSHR) signaling pathway - wild type cell line counter screen (AID 1259384; calls by dose curve)
How it was run: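 Wild-type HEK293 cells were plated 18 h at 37 C/5% CO2, pin-dosed with compound plus Ro20-1724 medium, held 30 min at room temperature, then given cAMP-d2 and anti-cAMP-cryptate; fluorescence was read after 1 h. Fifteen concentrations, triplicate.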

[7] = biological target: Thyrotropin receptor (Homo sapiens) (UniProt P16473); test: qHTS assay to identify small molecule antagonists of the thyroid stimulating hormone receptor (TSHR) signaling pathway (AID 1259385; calls by dose curve; note: nearly all actives have a fitted effect of over 20% in size)
How it was run: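 TSHR-HEK293 cells were plated and held 18 h at 37C/5% CO2, then given compound plus Ro20-1724 and stimulated with TSH at 1.5 ng/mL final. After 30 min at room temperature, cAMP was detected with cAMP-d2/anti-cAMP-cryptate (1 h) by fluorescence.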

[8] = qHTS assay to identify small molecule agonists of the estrogen receptor alpha (ER-alpha) signaling pathway in the presence of an antagonist - cell viability counter screen (AID 1259386);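 note: series mostly up to about 92 µM; cells exposed to compounds for 22 h at 37 °C before the viability read; nearly all actives have a fitted effect of over 30% in size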
How it was run: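 Cells are starved of estrogens for 5 days in charcoal-stripped serum, seeded for 24hr and co-treated with ICI-182,780 (10.0nM final) and test compounds. After 22hr at 37C, viability is read as CellTiter-Fluor fluorescence.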

[9] = biological target: Progesterone receptor (Homo sapiens) (UniProt P06401); test: qHTS assay to identify small molecule agonists of the progesterone receptor (PR) signaling pathway (AID 1346784; calls by dose curve; note: nearly all actives have a fitted effect of over 30% in size; note: potency is the fitted concentration of half-maximal effect)
How it was run: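 PR-UAS-bla HEK 293T cells (beta-lactamase reporter under UAS) in 2% charcoal-stripped FBS, dosed with 23 nL compound after 6 hr, incubated 16hr at 37C. LiveBLAzer B/G FRET substrate added, fluorescence read after 2 hours.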

[10] = biological target: Progesterone receptor (Homo sapiens) (UniProt P06401); test: qHTS assay to identify small molecule antagonists of the progesterone receptor (PR) signaling pathway (AID 1346795; active = well fitted inhibition curve with a large enough effect in the signal ratio in the repeat runs, not every such curve was filed as active; the % refers to the signal ratio; note: potency is the fitted concentration of half-maximal effect)
How it was run: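 PR-UAS-bla HEK293T cells with beta-lactamase reporter under UAS control, in 2% charcoal-stripped FBS, treated with compounds plus 1 nM promegestone (R5020, final) for 16 hr at 37C. Read-out: FRET beta-lactamase substrate fluorescence after 2 hr at room temperature.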

[11] = qHTS assay to identify small molecule antagonists of the progesterone receptor (PR) signaling pathway - cell viability counter screen (AID 1346798); note: series mostly up to about 92 µM; nearly all actives have a fitted effect of over 50% in size
How it was run: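 PR-UAS-bla HEK293T cells, 3,000/well in 2% charcoal-stripped FBS medium, dosed with compounds plus R5020 agonist and incubated 16 h at 37C. Viability then measured in the same wells by CellTiter-Glo luminescence after 30 min at RT.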

[12] = qHTS assay to identify small molecule agonists of the progesterone receptor (PR) signaling pathway - cell viability counter screen (AID 1346799; calls by dose curve; note: nearly all actives have a fitted effect of over 45% in size)
How it was run: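 Counter screen in the PR-UAS-bla HEK293T wells (2% charcoal-stripped FBS, 16 h compound exposure at 37 C) after the bla read. CellTiter-Glo added, 30 min at room temperature, luminescence read as cell viability.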

[13] = qHTS assay to identify small molecule antagonists of the TGF-beta/Smad signaling pathway - cell viability counter screen (AID 1346824); note: nearly all actives have a fitted effect of over 50% in size
How it was run: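 SBE-bla HEK 293T cells were plated overnight at 37 C, then given compounds in DMSO plus TGF-beta1 (added as 0.25 ng/mL solution) for 5 hr. After the bla read, CellTiter-Glo was added to the same wells and luminescence read after 30 min at room temperature.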

[14] = qHTS assay to identify small molecule agonists of the TGF-beta/Smad signaling pathway - cell viability counter screen (AID 1346829); note: top concentration of the series differs between compounds; nearly all actives have a fitted effect of over 45% in size
How it was run: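 Compound-treated SBE-bla HEK 293T cells (5 hr, 37 C) were assessed for viability with CellTiter-Glo in parallel with the reporter read.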

[15] = biological target: Thyrotropin-releasing hormone receptor (Homo sapiens) (UniProt P34981); test: qHTS assay to identify small molecule antagonists of the thyrotropin-releasing hormone receptor (TRHR) signaling pathway (AID 1346877; active = well fitted inhibition curve with a large enough effect in the repeat runs, not every such curve was filed as active; note: series mostly up to about 51 µM)
How it was run: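 Cells (TRHR-HEK293) are plated and kept 18 h at 37 °C/5% CO2. A calcium-sensitive dye is added for 2 h, compound follows for 5 min at room temperature, and TRH is then given at 1 nM final.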

[16] = biological target: Thyrotropin-releasing hormone receptor (Homo sapiens) (UniProt P34981); test: qHTS assay to identify small molecule agonists of the thyrotropin-releasing hormone receptor (TRHR) signaling pathway (AID 1346891; calls by dose curve; note: series mostly up to about 58 µM)
How it was run: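 HEK293 cells expressing TRHR plated 18 h at 37 C/5% CO2, calcium dye-loaded 2 h at 37 C, then compound added (agonist mode); kinetic calcium fluorescence read 3 min at 1 s intervals; 15 concentrations in triplicate.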

[17] = Human pregnane X receptor (PXR) small molecule agonists, qHTS cell viability counter screen (AID 1346977); note: nearly all actives have a fitted effect of over 50% in size; note: potency is the fitted concentration of half-maximal effect
How it was run: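 PXR-Luc HepG2 cells (2,000/well, 5% charcoal-stripped FBS) preincubated 5 hr, then exposed to compounds 24 hr at 37 C. Viability read in the same wells by CellTiter-Fluor fluorescence, reagent added at 23 hr, 1 hr incubation.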

[18] = Caspase-3/7 induction in HepG2 cells by small molecules, qHTS assay (AID 1346978); note: nearly all actives have a fitted effect of over 15% in size
How it was run: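 Wild-type HepG2 cells (2,000/well) were settled 5 h at 37 C, 5% CO2, then exposed to compounds in DMSO for 17 h. Caspase-3/7 activity was read by luminescence 30 min after adding Caspase-Glo 3/7 reagent at room temperature.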

[19] = biological target: Estrogen receptor (Homo sapiens) (UniProt P03372); test: qHTS assay to identify small molecule agonists of the estrogen receptor alpha (ER-alpha) signaling pathway in the presence of an antagonist (AID 1259383; calls by dose curve; note: nearly all actives have a fitted effect of over 15% in size; note: potency is the fitted concentration of half-maximal effect; for activation: top concentration of the series differs between compounds)
How it was run: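 Cells are hormone-deprived for 5 days (charcoal-stripped FBS, no phenol red), plated for 24hr, spiked with 10.0nM ICI-182,780, then dosed at 15 concentrations. After 22hr at 37C, ONE-Glo luminescence reports ERE-luciferase activity.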

[20] = qHTS assay to identify small molecule agonists of the TGF-beta/Smad signaling pathway (AID 1346859; active = well fitted activation curve with a large enough effect in the signal ratio in the repeat runs, not every such curve was filed as active; the % refers to the signal ratio; note: series mostly up to about 77 µM)
How it was run: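 SBE-bla HEK293T cells plated overnight, then compound exposure for 5 h at 37 C. Beta-lactamase reporter read with LiveBLAzer B/G FRET substrate after 2 h at room temperature, fluorescence at 405 nm excitation, 460/530 nm emission.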

Estrogen receptor beta (Homo sapiens), sequence (Q92731 whole entry, looked up): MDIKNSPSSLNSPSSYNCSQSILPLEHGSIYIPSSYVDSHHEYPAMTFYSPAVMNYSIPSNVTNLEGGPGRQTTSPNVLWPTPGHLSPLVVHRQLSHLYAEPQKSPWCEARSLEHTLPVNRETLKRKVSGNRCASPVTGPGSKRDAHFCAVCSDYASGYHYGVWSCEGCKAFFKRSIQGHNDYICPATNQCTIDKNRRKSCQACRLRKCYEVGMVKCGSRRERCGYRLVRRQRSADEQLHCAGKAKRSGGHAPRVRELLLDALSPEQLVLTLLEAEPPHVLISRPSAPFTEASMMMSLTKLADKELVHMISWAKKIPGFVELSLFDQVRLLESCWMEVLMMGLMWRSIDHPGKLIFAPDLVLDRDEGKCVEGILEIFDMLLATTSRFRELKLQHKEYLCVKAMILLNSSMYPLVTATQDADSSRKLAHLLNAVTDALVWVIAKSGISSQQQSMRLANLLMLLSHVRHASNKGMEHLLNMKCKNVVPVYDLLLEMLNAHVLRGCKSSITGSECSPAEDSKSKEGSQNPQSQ
Thyrotropin receptor (Homo sapiens), sequence (P16473 whole entry, looked up): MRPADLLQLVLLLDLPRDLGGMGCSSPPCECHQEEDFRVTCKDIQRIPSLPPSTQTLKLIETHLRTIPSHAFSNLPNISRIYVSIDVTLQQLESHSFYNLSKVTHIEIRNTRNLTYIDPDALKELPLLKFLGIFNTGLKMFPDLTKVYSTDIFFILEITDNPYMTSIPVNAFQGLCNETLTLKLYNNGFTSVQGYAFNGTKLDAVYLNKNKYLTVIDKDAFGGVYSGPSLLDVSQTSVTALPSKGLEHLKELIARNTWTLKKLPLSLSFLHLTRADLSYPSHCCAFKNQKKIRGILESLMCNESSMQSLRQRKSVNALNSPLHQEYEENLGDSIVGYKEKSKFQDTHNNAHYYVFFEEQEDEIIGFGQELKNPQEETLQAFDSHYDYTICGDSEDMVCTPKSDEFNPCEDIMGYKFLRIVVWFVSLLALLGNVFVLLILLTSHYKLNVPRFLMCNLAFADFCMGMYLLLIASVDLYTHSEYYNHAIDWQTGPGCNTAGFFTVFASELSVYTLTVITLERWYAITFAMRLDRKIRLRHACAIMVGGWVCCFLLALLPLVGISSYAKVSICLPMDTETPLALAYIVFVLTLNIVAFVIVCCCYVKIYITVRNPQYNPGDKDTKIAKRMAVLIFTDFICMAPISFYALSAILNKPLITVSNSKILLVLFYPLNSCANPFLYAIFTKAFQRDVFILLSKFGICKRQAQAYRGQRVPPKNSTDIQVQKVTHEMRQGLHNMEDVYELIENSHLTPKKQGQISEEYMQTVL
Thyrotropin-releasing hormone receptor (Homo sapiens), sequence (P34981 whole entry, looked up): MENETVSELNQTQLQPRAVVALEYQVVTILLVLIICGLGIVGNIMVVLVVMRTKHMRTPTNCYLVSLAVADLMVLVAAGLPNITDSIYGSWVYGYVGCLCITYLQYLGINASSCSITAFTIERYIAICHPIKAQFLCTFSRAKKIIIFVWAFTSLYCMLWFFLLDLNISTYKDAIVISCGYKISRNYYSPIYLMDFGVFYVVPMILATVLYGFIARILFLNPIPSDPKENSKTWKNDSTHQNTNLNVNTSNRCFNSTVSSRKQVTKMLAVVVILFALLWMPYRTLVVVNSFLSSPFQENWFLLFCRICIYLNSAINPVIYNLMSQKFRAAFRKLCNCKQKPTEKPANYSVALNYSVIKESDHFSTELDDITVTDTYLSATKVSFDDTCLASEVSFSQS
Androgen receptor (Homo sapiens), sequence (P10275 whole entry, looked up): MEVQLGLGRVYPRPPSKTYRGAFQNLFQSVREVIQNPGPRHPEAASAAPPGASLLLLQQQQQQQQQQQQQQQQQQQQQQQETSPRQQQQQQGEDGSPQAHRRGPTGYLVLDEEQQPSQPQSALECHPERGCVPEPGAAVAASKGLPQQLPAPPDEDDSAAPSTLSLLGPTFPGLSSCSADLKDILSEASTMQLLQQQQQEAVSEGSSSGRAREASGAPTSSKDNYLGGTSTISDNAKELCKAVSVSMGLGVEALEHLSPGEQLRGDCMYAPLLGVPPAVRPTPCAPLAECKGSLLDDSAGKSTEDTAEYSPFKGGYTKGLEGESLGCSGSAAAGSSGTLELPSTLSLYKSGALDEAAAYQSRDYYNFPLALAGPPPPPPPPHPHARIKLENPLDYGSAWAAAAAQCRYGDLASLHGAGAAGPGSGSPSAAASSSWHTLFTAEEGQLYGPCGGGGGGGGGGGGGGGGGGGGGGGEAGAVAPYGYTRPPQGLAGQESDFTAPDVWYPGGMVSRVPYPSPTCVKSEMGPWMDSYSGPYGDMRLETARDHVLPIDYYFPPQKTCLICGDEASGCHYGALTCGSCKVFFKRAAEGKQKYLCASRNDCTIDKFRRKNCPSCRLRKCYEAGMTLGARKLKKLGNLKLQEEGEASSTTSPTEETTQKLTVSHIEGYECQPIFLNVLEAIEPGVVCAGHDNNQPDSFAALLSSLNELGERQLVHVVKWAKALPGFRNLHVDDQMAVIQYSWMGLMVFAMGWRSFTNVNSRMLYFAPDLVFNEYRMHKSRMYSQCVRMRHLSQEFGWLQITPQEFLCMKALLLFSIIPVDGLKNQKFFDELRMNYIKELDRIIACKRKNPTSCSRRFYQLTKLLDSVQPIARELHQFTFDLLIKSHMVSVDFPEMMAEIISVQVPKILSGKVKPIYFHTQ
Progesterone receptor (Homo sapiens), sequence (P06401 whole entry, looked up): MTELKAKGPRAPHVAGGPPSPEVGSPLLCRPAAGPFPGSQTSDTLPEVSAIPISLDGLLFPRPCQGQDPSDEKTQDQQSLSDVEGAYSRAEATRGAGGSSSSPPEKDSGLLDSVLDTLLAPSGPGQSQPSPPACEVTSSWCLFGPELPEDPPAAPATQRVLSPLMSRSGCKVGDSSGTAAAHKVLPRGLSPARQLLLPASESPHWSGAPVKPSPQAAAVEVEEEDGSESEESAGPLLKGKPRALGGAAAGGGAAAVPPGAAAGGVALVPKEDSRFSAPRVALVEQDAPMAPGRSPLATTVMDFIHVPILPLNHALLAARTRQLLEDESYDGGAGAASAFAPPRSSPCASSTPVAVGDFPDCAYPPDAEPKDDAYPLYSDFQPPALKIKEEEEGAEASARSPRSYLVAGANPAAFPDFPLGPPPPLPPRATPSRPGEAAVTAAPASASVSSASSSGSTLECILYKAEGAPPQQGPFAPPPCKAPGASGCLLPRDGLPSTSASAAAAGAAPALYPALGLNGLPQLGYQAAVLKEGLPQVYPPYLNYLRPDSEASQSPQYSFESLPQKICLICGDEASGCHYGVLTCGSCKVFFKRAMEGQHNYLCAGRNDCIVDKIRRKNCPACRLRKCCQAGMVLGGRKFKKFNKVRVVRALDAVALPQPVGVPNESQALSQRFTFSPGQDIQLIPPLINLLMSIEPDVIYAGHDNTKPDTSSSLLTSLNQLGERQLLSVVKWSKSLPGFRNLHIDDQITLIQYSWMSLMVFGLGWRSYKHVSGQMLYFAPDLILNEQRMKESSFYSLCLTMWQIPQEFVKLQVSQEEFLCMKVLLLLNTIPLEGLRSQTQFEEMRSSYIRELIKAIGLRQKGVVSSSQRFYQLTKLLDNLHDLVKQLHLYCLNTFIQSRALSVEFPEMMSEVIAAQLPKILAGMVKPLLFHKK
Estrogen receptor (Homo sapiens), sequence (P03372 whole entry, looked up): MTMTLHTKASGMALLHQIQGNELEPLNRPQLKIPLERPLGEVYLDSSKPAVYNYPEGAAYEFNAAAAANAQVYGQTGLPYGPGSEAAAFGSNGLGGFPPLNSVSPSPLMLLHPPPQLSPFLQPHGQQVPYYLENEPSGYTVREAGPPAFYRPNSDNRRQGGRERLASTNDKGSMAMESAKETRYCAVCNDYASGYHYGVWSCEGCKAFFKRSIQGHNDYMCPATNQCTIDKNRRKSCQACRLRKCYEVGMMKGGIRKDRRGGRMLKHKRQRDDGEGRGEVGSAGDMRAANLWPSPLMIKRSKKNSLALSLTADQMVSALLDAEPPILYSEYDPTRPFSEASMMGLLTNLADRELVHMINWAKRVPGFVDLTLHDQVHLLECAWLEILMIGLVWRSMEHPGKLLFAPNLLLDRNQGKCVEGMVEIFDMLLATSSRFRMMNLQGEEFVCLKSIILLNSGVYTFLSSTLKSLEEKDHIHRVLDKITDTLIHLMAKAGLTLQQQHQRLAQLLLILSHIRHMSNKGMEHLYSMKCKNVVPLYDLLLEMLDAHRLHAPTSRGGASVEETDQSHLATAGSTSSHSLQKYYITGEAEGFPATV

SMILES	Potency [1]	Potency [2]	Potency [3]	Potency [4]	Potency [5]	outcome [6]	outcome [7]	Potency [8]	Potency [9]	Potency [10]	Potency [11]	Potency [12]	Potency [13]	Potency [14]	outcome [15]	Potency [16]	Potency [17]	Potency [18]	Potency [19]	outcome [20]
CCCCC(CC)COC(=O)/C=C\C(=O)OCC(CC)CCCC (centres undefined)	inactive	inactive	inactive	inactive	inactive	inactive	inactive	inactive	inactive	inactive	inactive	inactive	inactive	inactive	inactive	inactive	inactive	inactive		
Oc1ccc(OCc2ccccc2)cc1	inactive	inactive	inactive	inactive	inactive	inactive	inactive	inactive	inactive	18.9 µM (active)	inactive	inactive	inactive	inactive	inactive	inactive	inactive	inactive	15 µM (active) and inactive	inactive
Nc1nc2ncc(CNc3ccc(C(=O)N[C@@H](CCC(=O)O)C(=O)O)cc3)nc2c(=O)[nH]1	inactive	inactive	inactive	inactive	inactive	inactive	inactive	inactive	inactive	inactive	inactive	inactive	inactive	inactive			inactive	inactive		inactive
COC(=O)c1ccccc1O	inactive	inactive	inactive		inactive	inactive	inactive		inactive		inactive	inactive	inactive	inactive	inactive	inactive	inactive	inactive	inactive	
O=[N+]([O-])C(CO)(CO)CO	inactive	inactive	inactive		inactive	inactive	inactive	inactive	inactive	inactive	inactive	inactive	inactive	inactive	inactive	inactive	758 nM (active) and inactive	inactive	inactive	
CCc1ccccc1O	inactive	inactive	inactive		inactive	inactive	inactive	inactive	inactive		inactive	inactive	inactive	inactive	inactive	inactive	inactive	inactive	inactive	inactive
CCc1ccc(O)cc1	inactive	inactive	inactive	inactive	inactive	inactive	inactive	inactive	inactive	inactive	inactive	inactive	inactive	inactive			inactive	inactive		
CC(=O)CCc1ccccc1	inactive	inactive	inactive		inactive	inactive	inactive	inactive	inactive	inactive	inactive	inactive	inactive	inactive			inactive	inactive		
O=C(Cl)c1c(Cl)c(Cl)c(C(=O)Cl)c(Cl)c1Cl	inactive	inactive	inactive		inactive			inactive	inactive	inactive	inactive	inactive	inactive	inactive	inactive	inactive	inactive	inactive	inactive	inactive
NC(=O)NNc1ccccc1	inactive	inactive	inactive		inactive	inactive	inactive	inactive	inactive	inactive	inactive	inactive	inactive	inactive	inactive	inactive	inactive	inactive		inactive
OCCOCCOCCOCCO	inactive	inactive	inactive		inactive	inactive	inactive		inactive		inactive	inactive	inactive	inactive	inactive	inactive	inactive	inactive	inactive	
OCC1CCCO1 (centres undefined)	inactive	inactive	inactive	inactive	inactive			inactive	inactive		inactive	inactive	inactive	inactive	inactive	inactive	inactive	inactive	inactive	inactive
CC1(C)O[C@@H]2C[C@H]3[C@@H]4C[C@H](F)C5=CC(=O)CC[C@]5(C)[C@H]4[C@@H](O)C[C@]3(C)[C@]2(C(=O)CO)O1	inactive	inactive	inactive		inactive	inactive	inactive	inactive	5.4 nM (active) and 6 nM (active)	inactive	inactive	inactive	inactive	inactive	inactive	inactive	inactive	inactive	inactive	inactive
C=CC(=O)OCCCCCCCC(C)C	inactive	inactive	inactive	inactive	inactive	inactive	inactive	inactive	inactive		inactive	inactive	inactive	inactive	inactive	inactive	inactive	inactive	inactive	
CCCCC/C=C\C/C=C\CCCCCCCC(=O)OC	inactive	inactive	inactive and 48.6 µM (active)		inactive	inactive	inactive	inactive	inactive		inactive	inactive	inactive	inactive			inactive	inactive	inactive	inactive
